Assay outcomes as filed in PubChem BioAssay.
Pf Dd2 growth: inhibitors of Plasmodium falciparum Dd2 growth | P. falciparum Dd2 growth, SYBR Green, 72 h | Potency, µM (doses to about 28.9 µM), without a hit: top-dose activity, negative = inhibition, usual class: inhibitors | 120,000 tested, 4.3% active; active = well fitted inhibition curve with a large enough effect;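 also: plate controls were DMSO vehicle for no effect and reference drug for full effect; nearly all actives have a fitted effect of over 65% in size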
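Infected erythrocytes (Dd2, 0.3% parasitemia, 2.5% hematocrit final) are added to compound in RPMI-1640/Albumax II medium, grown 72 h at 37C in low oxygen, then lysed with saponin/Triton-X containing SYBR Green and read by fluorescence.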
Numbers without * were called inactive; i = inactive; [ ] = dose if it differs, or a comment. Many of the other results were omitted from the sample, so hits are more common in it than they were. Potency is read from the fitted curve at half-maximal effect.

SMILES | Pf Dd2 growth
CNC(=O)N1CCOc2ccc(CCC(=O)NCC3CC3)cc2C1 | -26%
CCN1C(=O)CCN(S(=O)(=O)CC)CC12CCOCC2 | 7%
O=C(NCc1cccs1)c1ccc2nccn2c1 | 18%[44.1 µM]
O=C(COc1ccc(F)cc1)N1CCCC(c2noc(COc3ccccc3)n2)C1 (stereo unspecified) | 6.3µM*
CN1C(=O)C2(CCN(S(=O)(=O)c3ccccc3)C2)c2ccccc21 (stereo unspecified) | -21%[44.1 µM]
c1coc(-c2nc(C3CCOC3)nn2C2Cc3ccccc3C2)c1 (stereo unspecified) | -19%
Cc1noc(-c2ccn3c(CNC(=O)c4ccccc4F)nnc3c2)n1 | i
O=C1CCCN1CCCN1C(=O)[C@H]2CN(Cc3ccccc3)C[C@H]2C1=O | -16%
O=C(Cc1cccs1)N1CCC(n2cc(-c3nc(C4CC4)no3)nn2)C1 (stereo unspecified) | i
Cc1cccc(-c2[nH]ncc2CNC(=O)c2cccc(N(C)C)c2)c1 | -28%
Cc1ccc(C(=O)N2C[C@@H](CO)[C@H](c3ccncc3)C2)cc1F | 8%
COCc1nc(-c2ccc(OC3CN(C(=O)c4cc(C)n(C)n4)C3)cc2)no1 | 7.9µM*
O=C(O)[C@@H]1CN(S(=O)(=O)N2CCOCC2)C[C@H]1c1cccnc1 | -10%
CN(C)c1cccc(C(=O)NC2CCN(c3cnn(C)c(=O)c3)CC2)c1 | i
COc1cc(OC)c(NC(=O)C2CCN(S(=O)(=O)c3c(C)noc3/C=C/c3c(C)cc(C)cc3C)CC2)cc1Cl | i
Cc1ccc(C(=O)Nc2ccc(F)cc2)cc1S(=O)(=O)N1CCOCC1 | i
CCc1ccccc1S(=O)(=O)N1CCC(n2cnnc2CC)CC1 | 10%
Cc1ccccc1C(=O)N1CCC2(CC1)N=C(c1ccc(Br)cc1)NO2 | i
Cc1cc2nc3n(c(=O)c2n1CC(=O)Nc1ccc2c(c1)OCO2)CCC3 | i
Cc1cc(C(=O)N2CCC(N3C[C@H](O)C[C@H]3C(=O)NC3CCCCC3)CC2)nn1C | 8%
CNCC(=O)N1CCCC(N2CCN(c3ccc(OC)cc3)CC2)C1 (stereo unspecified) | 0%
COc1ccc(CN2CCCC(c3nn(-c4ccc(Cl)cc4)c(=O)[nH]3)C2)cc1 (stereo unspecified) | i
CN(C)c1ccc(C(=O)N[C@H]2C[C@H]3C(=O)NC[C@@H](CCC(=O)NCc4cccnc4)N3C2)cc1 | -24%
CCOc1ccc(CC(=O)N2CCC3(CC2)N=C(c2ccccc2)NO3)cc1 | i
COc1ccc(-n2nc(C3CCCN([S+](=O)([O-])c4cccc(C(F)(F)F)c4)C3)[nH]c2=O)cc1 (stereo unspecified) | -29%
SMILES | Pf Dd2 growth
Cc1ccc(C(=O)NC2CCN(c3cc(C(F)(F)F)nc(C)n3)CC2)cc1 | i
CNC(=O)N1CCC(C2CCN(S(=O)(=O)c3ccc(C)c(F)c3)C2)CC1 (stereo unspecified) | i
COc1ccc(/C=C\c2onc(C)c2S(=O)(=O)N2CCC(C(=O)Nc3cccc(C)c3C)CC2)cc1 | 2.8µM*
O=C(C1CCCC1)N1CCCCCC1CN1CCOCC1 (stereo unspecified) | i
CN(C)S(=O)(=O)N1CCCN(S(=O)(=O)c2ccccc2)CCC(=O)NCC1 | -2%
CCC1=C(C(=O)OC)C(c2ccccc2F)N2C(CC(=O)N3CCCC3)=CSC2=N1 (stereo unspecified) | -12%
Cc1noc([C@@H]2CN(C(=O)CC3CCCC3)C[C@H]2CO)n1 | 15%
CN1CCC(N2C[C@@H]3C[C@H]2C(=O)N(Cc2ccc(OC(F)(F)F)cc2)c2ccccc2O3)CC1 | 10µM*
CCOc1ccc(C(=O)Nc2cccc(-c3nnc4n3CCCC4)c2)cc1 | 1.6µM*
COc1ccc(-c2noc(-c3cccn3CC(=O)N3CCOc4ccc(C)cc43)n2)cc1F | 4µM*
CC1(C)[C@H](Cc2cc(CN3CCN(c4ccccc4)CC3)on2)C[C@@H]1NCC1CC1 | i
CCCN(CC1CCOC1)S(=O)(=O)c1ccccc1C (stereo unspecified) | 15%[5.79 µM]
COc1ccc2c(c1)c(CN1CCc3nc(N4CCN(C)CC4)[nH]c(=O)c3CC1)cn2C | 0%[5.79 µM]
O=C(NCc1ccc(Cl)nc1)c1cccn2nccc12 | -6%[44.1 µM]
Cc1ccccc1Nc1sc(C(=O)c2ccc3c(c2)OCO3)c(N)c1S(=O)(=O)c1ccccc1 | -17%
Clc1ccc(-c2cnc([C@@H]3COCCN3Cc3ccccc3)[nH]2)s1 | i
CCCCN1C(=O)c2[nH]nc(-c3ccccc3O)c2C1c1cc(Br)c(O)c(OC)c1 (stereo unspecified) | -24%
CC(C)(C)c1ccc(NC(=O)O[C@@H]2CO[C@H]3[C@@H]2OC[C@@H]3Nc2nccc(C(C)(C)C)n2)cc1 | i
COc1ccccc1CN1Cc2[nH]cnc2C[C@H]1c1nc(-c2cccc(C)c2)no1 | 13µM*
O=C(c1cccs1)C1CCCN(Cc2nc(CCc3ccccc3)no2)C1 (stereo unspecified) | -18%
CNC(=O)[C@@H]1C[C@H](n2cc(CNC(=O)Nc3ccc(Cl)cc3)nn2)CN1 | -7%
COc1cc(C(=O)NCCSc2c(C)[nH]c3ccccc23)cc(OC)c1OC | -21%
CCCCNC(=O)CCC(=O)NNc1nc2ccccc2c2nc(-c3ccccc3)nn12 | -21%
COCCC(=O)N1CCCC(c2nc(CCOc3cccc(C)c3)no2)C1 (stereo unspecified) | -8%
CC1(C)[C@H](Cc2cc(COc3ccccc3)on2)C[C@@H]1NC(=O)Cc1ccccc1 | -18%[44.1 µM]
SMILES | Pf Dd2 growth
CC(=O)N1CCN(c2ccc(Cl)nn2)C(=O)C1 | 11%[44.1 µM]
CC1CCCCN1C(=O)c1cc(-c2ccc(Br)cc2)on1 (stereo unspecified) | 42%
CN1[C@@H](CCC(=O)N2CCc3ccccc32)CNC(=O)[C@@H]2[C@H]1CCN2CC(C)(C)C | i
COc1ccc(-c2nn(-c3ccccc3)cc2CN2CCN3CCCC3C2)c(F)c1 (stereo unspecified) | 7.1µM*
CN(CC1CCN(CCc2ccc(F)cc2)CC1)C1CCN(Cc2cccnc2)CC1 | 6.3µM*
CC(C)N1CCCC2(CCN(S(=O)(=O)c3ccc(F)cc3F)C2)C1=O (stereo unspecified) | -10%
COCc1ccc2c(c1)c(OC(C)(C)C(=O)NCC1CC1)nn2Cc1ccccc1 | 4.5µM*
CCS(=O)(=O)N1CCCC(Cc2ncc(C)n2Cc2ccc(F)cc2)C1 (stereo unspecified) | 1.8µM*
Cc1ccc2c(C(=O)N3CCN(C(C)C)CC3)cc(NC(=O)C(C)C)cc2n1 | 9%
COc1ccccc1CNC(=O)c1cc2c(-c3ccc(Cl)cc3)nn(C)c2s1 | -20%
CCN1CCN(c2nc3c(s2)CN(Cc2ccco2)CC3)CC1 | -10%
CN1C[C@@H](NC(=O)Nc2ccccc2)C[C@H]1c1nc(-c2ccc(Cl)cc2)no1 | -15%[44.1 µM]
O=C(c1ncn[nH]1)N1CCN(Cc2cn(-c3ccccc3)nn2)CC1 | -2%
COc1cccc(S(=O)(=O)N2CCC3(CC2)CC(CC(=O)NC2CC2)CCO3)c1 (stereo unspecified) | 21%
O=C1N(C2CCCCC2)C[C@H]2CN(Cc3ncc[nH]3)CCN12 | 15%[44.1 µM]
COc1cccc(OCc2nc3c(n2Cc2ccccc2)C(=O)N(CC2CCOCC2)CCN3)c1 | 11µM*
O=C(c1n[nH]c2c1CCCC2)N1CCC2(CC1)NC(=O)N(c1ccccc1)N2 | 3.2µM*
